From PubChem
Sampled rows, rich in hits. Any-hit rate of the full collection: about 2%.
PfG6PD inh: PfG6PD (Plasmodium falciparum) enzyme inhibition; PfGluPho enzyme, NADPH resazurin-diaphorase fluorescence; hit rate 0.78% among 350,000; inhibition, % at 20 µM;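 active = inhibition reaching at least a set limit at 20 µM in the primary screen, cut at about 59% in these data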;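 note: 0% = DMSO wells with substrate and 100% = DMSO wells lacking glucose-6-phosphate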
Neddylation inh: cullin neddylation inhibition | inhibition, % at 25 µM | hit rate 0.58% among 360,000 | TR-FRET cullin neddylation, biochemical; in the data active = inhibition above about 36%
GC-B act: GC-B (human) receptor activation. P20594. HEK293-GC-B cells, CNP EC30, cGMP TR-FRET; 0% at EC30 CNP, 100% saturating CNP. activation, % at 10 µM. hit rate 0.11% among 370,000. AID 1920062;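 active = activation at 10 µM reaching about 35% in either raw or pattern-adjusted values, limit read from the data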
NPR1 activator: GC-A (human) enzyme activation. AID 1671463. activation, % at 10 µM. HEK293 GC-A cells, cGMP TR-FRET, EC30 ANP; 0% at EC30 ANP, 100% saturating ANP. P16066. hit rate 0.14% among 370,000; in the data active = activation above about 40%
APOBEC3A inh: inhibitors of human APOBEC3A DNA deaminase. P31941. recombinant A3A, FAM/TAMRA ssDNA deamination fluorescence. inhibition, % at 20 µM. hit rate 0.41% among 330,000;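 active = at least 40% inhibition at 20 µM here, with at most 30% in a related deaminase screen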;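 note: plate controls were A3A with DMSO for no effect and wells lacking A3A enzyme for full effect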
A3G deaminase: APOBEC3G (human) deaminase inhibition. Q9HC16. recombinant A3G, ssDNA deamination FAM/TAMRA fluorescence. inhibition, % at 20 µM. hit rate 0.28% among 330,000. AID 493012;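 active = inhibition of at least 40% at 20 µM, with no more than 30% in the related APOBEC3A deaminase screen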;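 note: plate controls were DMSO wells with A3G for no effect and wells lacking A3G enzyme for full effect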
APOBEC3A confirm: confirmation of human APOBEC3A DNA deaminase inhibitors; hit rate 63% among 1,400; AID 493151; recombinant A3A, ssDNA deaminase UDG fluorescence assay; inhibition, % at 20 µM; shares compounds with APOBEC3A inh;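 active = inhibition reaching a set limit, 80% of the first screen's cutoff, at 20 µM in any replicate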;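 note: plate controls were DMSO wells with A3A for no effect and wells lacking A3A enzyme for full effect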
UDG ctr A3A: inhibits UDG, flagging false APOBEC3A inhibitors | UDG counterscreen, FAM/TAMRA uracil oligo fluorescence | shares compounds with APOBEC3A inh | inhibition, % at 20 µM | 1,000 tested, under 10 active; call rule not given here
Numbers without * were called inactive; x = not tested or not shown.

SMILES	PfG6PD inh	Neddylation inh	GC-B act	NPR1 activator	APOBEC3A inh	A3G deaminase	APOBEC3A confirm	UDG ctr A3A
CCNC(=O)Nc1ccc2c(c1)C(=O)N(C)[C@H]1CC[C@H](CC(=O)N[C@H](C)c3ccccc3)O[C@@H]1CO2	x	x	2	0	x	x	x	x
O=C(Nc1ccc(Cl)cc1Cl)C1CCCO1 (configuration not stated)	-6	3	2	2	-7	-7	x	x
CN1CCN(c2ccc3c(c2)Oc2ccccc2CN(Cc2cn(Cc4cccc(C(F)(F)F)c4)nn2)S3(=O)=O)CC1	x	x	10	0	x	x	x	x
OCCN1CCN(c2ncnc3nc[nH]c23)CC1	2	-2	5	6	51*	-3	-5	1
CCCCNS(=O)(=O)CC1NCc2ccc(C)cc21 (configuration not stated)	x	x	-4	-2	x	x	x	x
Cc1cc(=O)oc2c(C)c(OC(C)C(=O)NC(Cc3c[nH]c4ccc(O)cc34)C(=O)O)ccc12 (configuration not stated)	9	24	2	-3	2	-4	x	x
CCOC(=O)C1=NOC(C(=O)NC2CCCC2)(C(=O)C2CC2)C1 (configuration not stated)	x	x	-4	3	x	x	x	x
COC(=O)CCCCCCCCC(O)C[N+]1(C)CCOCC1 (configuration not stated)	-1	1	-1	3	53*	23	78*	-3
N#Cc1cn(CCOc2ccccc2F)c2ccccc12	50	7	-16	-26	-1	-4	x	x
CN(Cc1ccc(Cl)c(Cl)c1)C(=O)C1=CC=CN2CCS(=O)(=O)N=C12	4	13	1	3	47*	15	43*	-2
CCC(C)Sc1cc(-c2nc3ccccn3c2NC2CCCCC2)ccc1OC (configuration not stated)	23	x	10	11	2	-6	x	x
Cc1ccc(N2CCN(S(=O)(=O)c3nnc(NC(=O)c4ccccc4)s3)CC2)cc1	14	-13	-5	-1	-1	-3	x	x
CC(C)n1c(=O)[nH]c2ccccc21	11	0	-1	-1	2	-4	x	x
Cc1ccccc1Cn1cc(COC(=O)NCC(C)C)nn1	x	x	6	2	x	x	x	x
CC(=O)/C(C[N+]1(C)CCCCC1)=N\O	-5	-2	-1	5	41*	21	82*	5
C[n+]1ccccc1/C=C/c1ccccc1Cl	14	1	7	1	81*	14	67*	-3
COc1ccc(NS(=O)(=O)c2cccc(C(=O)NCCCN3CCOCC3)c2)cc1	-4	3	-2	4	2	-6	x	x
COc1cc(/C=N/NC(=O)c2ccc3nc[nH]c3c2)cc(OC)c1OC	10	x	x	x	0	2	x	x
COC(=O)[C@]12CCCCC=C1N(Cc1ccc(OC)cc1)C(=O)[C@@H]2CC(=O)NCC12CC3CC(CC(C3)C1)C2	x	x	5	0	x	x	x	x
Cc1ccc(/C=N/NC(=O)c2c(-c3ccccc3)noc2C)o1	36	-22	2	1	0	-7	x	x
O=C1c2cccc3cc([N+](=O)[O-])cc(c23)C(=O)N1CCN1CCCC1	-2	-32	4	18	41*	29	26	x
CCCn1c2c(c(=N)c3c1CCC3)CCCC2	-9	7	9	8	92*	16	77*	-1
Cc1noc(C)c1C(=O)Nc1nc2ccc(S(C)(=O)=O)cc2s1	23	3	5	0	4	5	x	x
O=C(COC(=O)c1ccc(F)c(S(=O)(=O)N2CCOCC2)c1)Nc1ccc2[nH]c(=O)[nH]c2c1	1	10	4	1	42*	15	42*	-2
CCCCn1c(N)c(N(CCOC)C(=O)c2cc(-c3ccco3)nc3ccccc23)c(=O)[nH]c1=O	4	22	3	-1	42*	18	30*	-1
SMILES	PfG6PD inh	Neddylation inh	GC-B act	NPR1 activator	APOBEC3A inh	A3G deaminase	APOBEC3A confirm	UDG ctr A3A
CCCn1c2c(c(=N)c3c1CCC3)CCC2	10	-6	7	11	71*	27	75*	3
O=C(CSc1nc2ccccc2c(=O)n1-c1ccccc1)NCC1CCCO1 (configuration not stated)	-4	0	1	-3	50*	18	71*	-2
O=C(Nc1scc(-c2ccccc2)c1C(=O)O)c1ccc(F)cc1	55	35	-5	-1	-5	-8	x	x
CCN1CCN(c2ccc(S(=O)(=O)N3CCOCC3)cc2NC(=O)C(C)Oc2ccc(Cl)cc2)CC1 (configuration not stated)	3	1	3	2	56*	11	44*	2
Cc1ccc[n+](CC(=O)Nc2cc(C(F)(F)F)ccc2N2CCOCC2)c1	1	1	4	2	48*	11	65*	3
CCn1c(SC)nnc1-c1nn(-c2ccccc2)ccc1=O	-12	4	3	-2	58*	16	66*	-4
O=C(OC12CCCN(C1)/C(=C/c1ccc(Cl)cc1)C2)c1ccno1 (configuration not stated)	x	x	-7	-1	x	x	x	x
COc1cc(/C=N\NC(=O)c2cccc(Cl)c2)ccc1Oc1ccc([N+](=O)[O-])cn1	-4	-14	1	-5	-4	-7	x	x
COc1ccc(OCc2nn[nH]n2)cc1	-11	2	-1	3	56*	-1	19	2
O=C(CSc1ccccn1)Nc1cccc2ccccc12	7	-8	-5	4	60*	8	44*	-3
N#CCC[C@@H]1CC[C@]2(CCCN(S(=O)(=O)c3ccccc3)C2)O1	x	x	-8	2	x	x	x	x
CC(=O)c1ccc(S(=O)(=O)Nc2cccc(-n3cnnn3)c2)cc1	1	-1	-1	5	43*	22	31	x
C/C=C\C(=O)Nc1cccc(C2=NOC3(C2)C[C@@H](C(N)=O)N(C(=O)C2(C)CC2)C3)c1 (some centres not stated)	-8	3	-2	0	4	6	x	x
CCc1cccc(C)c1NC(=O)c1cc(=O)[nH]c2ccc(S(=O)(=O)N3CCOCC3)cc12	1	-13	1	0	43*	3	35*	-3
CC(=O)Nc1ccc(S(=O)(=O)Nc2cccc(-n3cnnn3)c2)cc1	-13	-1	2	2	-6	-8	x	x
COc1ccc2cc3cc(C(=O)NCCN4CCc5ccccc5C4)oc3nc2c1	10	x	x	x	3	-2	x	x
CCOC(=O)Cn1c(C)[n+](C)c2cc(Cl)c(Cl)cc21	-8	9	6	-4	87*	24	81*	2
CCOC(=O)CC1(C)OCC(C[N+]2(C)CCCCC2)O1 (configuration not stated)	14	-4	3	0	78*	16	81*	-3
COc1cccc(-c2nnn(CC(C)=O)n2)c1	-3	-5	-3	0	53*	0	-7	0
COc1ccc(-c2nnc3sc(C4CCCCC4)nn23)cc1OC	4	-1	-4	4	49*	16	30	x
CCCCn1c(N)c(N(CCC(C)C)C(=O)c2ccc(N3CCCC3=O)cc2)c(=O)[nH]c1=O	10	12	-1	0	43*	-1	18	3
